From PubChem BioAssay (EPA / NIEHS)
The source made the active and inactive calls. How the source made its calls: active means hit-call score of the fitted dose curve at least 0.9, where 1 is the maximum; inactive means score below 0.9.

Experiments:
[1] = target: Bile acid receptor (Homo sapiens) (UniProt Q96RI1); experiment: ATG_IR1_CIS: Attagene CIS-FACTORIAL HepG2 Assay for human Nuclear Receptor Subfamily 1 Group H Member 4 (NR1H4), IR1 submotif (AID 2282946); details: IR1 reporter transcription, actives raise or lower the signal
Sequence of Bile acid receptor (Homo sapiens) (Q96RI1 whole entry, looked up): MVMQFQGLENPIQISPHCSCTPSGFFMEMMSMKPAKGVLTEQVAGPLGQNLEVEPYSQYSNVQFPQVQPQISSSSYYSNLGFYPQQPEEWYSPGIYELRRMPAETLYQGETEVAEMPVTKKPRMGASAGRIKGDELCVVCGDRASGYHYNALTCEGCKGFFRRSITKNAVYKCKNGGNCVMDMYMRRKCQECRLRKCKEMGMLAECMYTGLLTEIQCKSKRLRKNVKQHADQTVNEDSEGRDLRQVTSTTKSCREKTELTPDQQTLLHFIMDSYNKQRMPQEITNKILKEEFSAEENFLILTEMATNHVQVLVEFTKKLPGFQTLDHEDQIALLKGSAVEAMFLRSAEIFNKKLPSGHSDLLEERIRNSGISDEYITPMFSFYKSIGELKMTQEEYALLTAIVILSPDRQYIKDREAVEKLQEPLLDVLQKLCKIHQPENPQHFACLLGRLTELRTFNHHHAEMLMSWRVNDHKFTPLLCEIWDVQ
Summary of the method: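 HepG2 cells transiently transfected with multiple cis-promoter-driven reporter units to measure endogenous transcription factor activity; 24 h exposure. Reporter mRNA read by RT-PCR, FAM labelling, HpaI digestion and capillary electrophoresis. Bidirectional fit versus DMSO.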

[2] = ATG_ISRE_CIS: Attagene CIS-FACTORIAL HepG2 Assay for human Interferon Regulatory Factor 1 (IRF1) binding to an Interferon-Stimulated Response Element (ISRE) (AID 2282948); details: HepG2 ISRE cis-reporter (Attagene), mRNA transcription readout; actives raise or lower the signal
Summary of the method: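 Quantitation relies on labelled RT-PCR fragments separated by capillary electrophoresis. Human HepG2 cells bearing cis-promoter reporter constructs were treated 24 h; DMSO served as baseline for bidirectional fitting.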

[3] = ATG_M_32_CIS: Attagene CIS-FACTORIAL HepG2 Assay for M32 Transcription Factor (Internal Marker) (AID 2282949); details: HepG2 Attagene cis-factorial M32 reporter, mRNA; actives raise or lower the signal;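 further: background control marker of the multiplexed CIS panel rather than a real target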
Summary of the method: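 Internal background marker read-out: RT-PCR/capillary electrophoresis fluorescence of reporter transcripts from transiently transfected HepG2 cells after 24 h chemical exposure. Activity fitted bidirectionally relative to DMSO negative control.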

[4] = ATG_M_06_CIS: Attagene CIS-FACTORIAL HepG2 Assay for M06 Transcription Factor (Internal Marker) (AID 2282950); details: HepG2 Attagene CIS-FACTORIAL M06 internal marker reporter; actives raise or lower the signal
Summary of the method: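 HepG2 cells transiently transfected with cis-regulated multiple reporter transcription units were exposed to chemical for 24 h; reporter mRNA was quantified by RT-PCR, 6-FAM primer labelling, HpaI digestion and capillary electrophoresis, fitted bidirectionally against DMSO.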

[5] = target: Hypoxia-inducible factor 1-alpha (Homo sapiens) (UniProt Q16665); experiment: ATG_HIF1a_CIS: Attagene CIS-FACTORIAL HepG2 Assay for human Hypoxia Inducible Factor 1 (HIF1A) (AID 2282951); details: HepG2 Attagene cis-factorial HIF1a reporter transcription; actives raise or lower the signal
Sequence of Hypoxia-inducible factor 1-alpha (Homo sapiens) (Q16665 whole entry, looked up): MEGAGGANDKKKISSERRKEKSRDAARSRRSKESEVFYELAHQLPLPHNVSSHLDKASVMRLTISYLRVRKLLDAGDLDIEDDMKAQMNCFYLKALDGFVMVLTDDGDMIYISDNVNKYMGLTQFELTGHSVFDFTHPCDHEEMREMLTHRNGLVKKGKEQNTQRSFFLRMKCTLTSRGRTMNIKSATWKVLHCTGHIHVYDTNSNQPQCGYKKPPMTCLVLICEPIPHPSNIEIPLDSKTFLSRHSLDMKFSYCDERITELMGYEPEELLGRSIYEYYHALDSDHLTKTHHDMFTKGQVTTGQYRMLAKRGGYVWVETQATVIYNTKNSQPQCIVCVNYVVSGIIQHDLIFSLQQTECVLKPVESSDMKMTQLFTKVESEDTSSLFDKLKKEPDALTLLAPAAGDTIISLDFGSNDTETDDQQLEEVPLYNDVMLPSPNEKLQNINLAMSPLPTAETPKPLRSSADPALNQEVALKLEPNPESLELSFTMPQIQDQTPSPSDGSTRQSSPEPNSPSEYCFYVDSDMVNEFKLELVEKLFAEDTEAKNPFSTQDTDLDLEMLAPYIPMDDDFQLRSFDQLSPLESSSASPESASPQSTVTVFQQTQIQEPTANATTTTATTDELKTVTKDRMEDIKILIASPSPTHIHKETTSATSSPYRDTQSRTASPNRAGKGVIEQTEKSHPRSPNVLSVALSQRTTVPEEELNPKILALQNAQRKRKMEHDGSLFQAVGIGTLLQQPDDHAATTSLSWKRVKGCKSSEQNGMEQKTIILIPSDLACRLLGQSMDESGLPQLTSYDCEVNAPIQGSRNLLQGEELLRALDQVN
Summary of the method: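 Activity is fitted in both directions relative to DMSO. Reporter transcripts are read by RT-PCR, fluorescent primer extension and capillary electrophoresis after 24 h chemical treatment. The cells are HepG2 carrying transiently transfected cis-element-driven reporter units responding to endogenous factors.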

[6] = target: Hepatocyte nuclear factor 6 (Homo sapiens) (UniProt Q9UBC0); experiment: ATG_HNF6_CIS: Attagene CIS-FACTORIAL HepG2 Assay for human Hepatocyte Nuclear Factor 6 (HNF6) (AID 2282952); details: HepG2 Attagene cis-factorial HNF6 reporter transcription; actives raise or lower the signal
Sequence of Hepatocyte nuclear factor 6 (Homo sapiens) (Q9UBC0 whole entry, looked up): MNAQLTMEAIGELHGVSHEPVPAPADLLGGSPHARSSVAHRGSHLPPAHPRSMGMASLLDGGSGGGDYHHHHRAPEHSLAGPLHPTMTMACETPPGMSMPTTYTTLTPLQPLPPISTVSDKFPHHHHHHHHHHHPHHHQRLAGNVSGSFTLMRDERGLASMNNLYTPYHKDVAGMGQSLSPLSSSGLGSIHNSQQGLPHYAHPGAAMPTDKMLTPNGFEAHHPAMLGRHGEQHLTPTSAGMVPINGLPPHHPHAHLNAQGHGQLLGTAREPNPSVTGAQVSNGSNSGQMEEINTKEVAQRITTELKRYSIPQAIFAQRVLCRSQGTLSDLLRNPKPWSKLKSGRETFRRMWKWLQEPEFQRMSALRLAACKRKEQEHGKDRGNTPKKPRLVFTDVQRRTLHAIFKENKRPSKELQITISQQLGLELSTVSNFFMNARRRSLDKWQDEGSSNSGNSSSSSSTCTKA
Summary of the method: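 Multiplexed mRNA reporter assay in transfected HepG2; 24 h dosing; RT-PCR plus capillary electrophoresis fluorescence; DMSO-referenced bidirectional curve fitting.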

[7] = target: Heat shock factor protein 1 (Homo sapiens) (UniProt Q00613); experiment: ATG_HSE_CIS: Attagene CIS-FACTORIAL HepG2 Assay for human Heat Shock Transcription Factor 1 (HSE) (AID 2282953); details: HepG2 HSE cis-reporter, Attagene RNA transcription; actives raise or lower the signal
Sequence of Heat shock factor protein 1 (Homo sapiens) (Q00613 whole entry, looked up): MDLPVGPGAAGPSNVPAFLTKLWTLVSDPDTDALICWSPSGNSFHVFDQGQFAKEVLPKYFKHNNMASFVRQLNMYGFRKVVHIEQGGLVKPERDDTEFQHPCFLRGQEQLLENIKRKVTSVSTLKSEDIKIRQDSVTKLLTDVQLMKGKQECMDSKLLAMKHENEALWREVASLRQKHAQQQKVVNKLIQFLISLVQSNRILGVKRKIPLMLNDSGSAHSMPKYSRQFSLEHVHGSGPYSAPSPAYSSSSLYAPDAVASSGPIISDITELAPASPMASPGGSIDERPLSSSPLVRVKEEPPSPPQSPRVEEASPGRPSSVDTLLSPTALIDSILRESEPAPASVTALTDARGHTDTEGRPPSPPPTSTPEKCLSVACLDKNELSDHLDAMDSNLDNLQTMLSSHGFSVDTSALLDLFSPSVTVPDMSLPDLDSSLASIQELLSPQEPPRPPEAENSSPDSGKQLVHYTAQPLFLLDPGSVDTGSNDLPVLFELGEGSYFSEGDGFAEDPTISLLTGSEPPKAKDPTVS
Summary of the method: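 HepG2 cells transiently transfected with multiple reporter transcription units under cis-regulatory promoter control, measuring endogenous transcription factor activity. After 24 h chemical exposure, reporter mRNA quantified by RT-PCR, fluorescent labelling, HpaI digestion and capillary electrophoresis; bidirectional fit versus DMSO.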

[8] = ATG_MRE_CIS: Attagene CIS-FACTORIAL HepG2 Assay for human Metal Responsive Element (MRE) (AID 2282954); details: HepG2 MRE cis-reporter transcription, Attagene multiplex; actives raise or lower the signal
Summary of the method: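 Fluorescent reporter fragments separated by capillary electrophoresis give mRNA induction for the MRE unit after 24 h treatment of transfected HepG2 cells. Endogenous transcription-factor activity is read; DMSO serves as negative control and baseline.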

[9] = target: Paired box protein Pax-6 (Homo sapiens) (UniProt P26367); experiment: ATG_Pax6_CIS: Attagene CIS-FACTORIAL HepG2 Assay for human Paired Box 6 (PAX6) (AID 2282956); details: HepG2 CIS-FACTORIAL PAX6 reporter transcription, RNA readout; actives raise or lower the signal
Sequence of Paired box protein Pax-6 (Homo sapiens) (P26367 whole entry, looked up): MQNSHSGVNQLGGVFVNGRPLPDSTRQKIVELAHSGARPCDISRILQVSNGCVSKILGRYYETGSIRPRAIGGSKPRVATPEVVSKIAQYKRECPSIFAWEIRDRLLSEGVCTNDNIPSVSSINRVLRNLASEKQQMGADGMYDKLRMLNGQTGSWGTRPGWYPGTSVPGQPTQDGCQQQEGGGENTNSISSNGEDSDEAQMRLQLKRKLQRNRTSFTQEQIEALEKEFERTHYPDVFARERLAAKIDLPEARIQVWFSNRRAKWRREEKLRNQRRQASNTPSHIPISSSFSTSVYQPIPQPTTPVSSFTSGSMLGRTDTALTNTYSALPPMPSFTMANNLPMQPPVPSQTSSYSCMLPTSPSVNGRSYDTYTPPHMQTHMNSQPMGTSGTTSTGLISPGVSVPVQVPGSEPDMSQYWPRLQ
Summary of the method: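 After twenty-four hours of chemical exposure, transfected HepG2 cells are harvested for RNA. Cis-promoter reporter transcripts are amplified, fluorescently labelled and sized by capillary electrophoresis, with gain and loss of signal scored against DMSO.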

[10] = ATG_PXRE_CIS: Attagene CIS-FACTORIAL HepG2 Assay for human Pregnane X Receptor Element (PXRE) (AID 2282957); details: HepG2 Attagene CIS-FACTORIAL PXRE reporter, mRNA; actives raise or lower the signal
Summary of the method: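 Cells: HepG2, transiently transfected reporter units under cis promoter control. Exposure: 24 h. Detection: reporter mRNA via RT-PCR/CE fluorescence; bidirectional fitting, DMSO-referenced.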

[11] = ATG_RORE_CIS: Attagene CIS-FACTORIAL HepG2 Assay for human RAR-related Orphan Receptor Element (RORE) (AID 2282959); details: HepG2 Attagene cis-factorial RORE reporter, mRNA; actives raise or lower the signal
Summary of the method: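 RORE reporter transcripts reflecting endogenous factor activity were read after 24 h compound exposure of transfected HepG2 cells, using reverse transcription, PCR, fluorescent labelling and capillary electrophoresis sizing. Gain or loss fitted against DMSO.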

[12] = target: Transcription factor Sp1 (Homo sapiens) (UniProt P08047); experiment: ATG_Sp1_CIS: Attagene CIS-FACTORIAL HepG2 Assay for human Specificity Protein 1 (Sp1) (AID 2282961); details: HepG2 Sp1 cis-reporter transcription, actives raise or lower the signal
Sequence of Transcription factor Sp1 (Homo sapiens) (P08047 whole entry, looked up): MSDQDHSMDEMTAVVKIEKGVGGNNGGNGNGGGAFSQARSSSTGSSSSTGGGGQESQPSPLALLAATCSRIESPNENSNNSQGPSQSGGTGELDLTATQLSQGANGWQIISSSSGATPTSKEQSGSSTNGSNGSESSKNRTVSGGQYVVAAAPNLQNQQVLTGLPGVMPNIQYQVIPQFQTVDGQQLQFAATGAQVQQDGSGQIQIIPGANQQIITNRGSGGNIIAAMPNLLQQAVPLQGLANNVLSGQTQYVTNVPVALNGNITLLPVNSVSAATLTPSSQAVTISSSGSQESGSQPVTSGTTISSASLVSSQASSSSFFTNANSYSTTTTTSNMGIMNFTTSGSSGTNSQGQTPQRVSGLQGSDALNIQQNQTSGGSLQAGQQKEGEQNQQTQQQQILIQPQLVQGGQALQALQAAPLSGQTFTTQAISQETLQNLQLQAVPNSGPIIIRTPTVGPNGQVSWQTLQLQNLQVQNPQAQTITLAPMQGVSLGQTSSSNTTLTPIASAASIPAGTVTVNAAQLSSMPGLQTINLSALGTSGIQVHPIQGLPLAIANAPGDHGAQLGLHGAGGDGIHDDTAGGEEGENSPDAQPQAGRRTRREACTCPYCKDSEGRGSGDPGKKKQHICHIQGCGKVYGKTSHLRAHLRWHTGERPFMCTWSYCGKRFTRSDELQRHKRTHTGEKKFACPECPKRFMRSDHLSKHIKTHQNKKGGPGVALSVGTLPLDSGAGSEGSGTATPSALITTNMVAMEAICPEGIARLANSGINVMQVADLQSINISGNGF
Summary of the method: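 Read-out is reporter transcript level, measured by RT-PCR and fluorescent capillary electrophoresis after 24 h chemical treatment. System: transiently transfected HepG2 cells reporting endogenous transcription factor activity; gain or loss fitted against DMSO baseline.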

[13] = target: Signal transducer and activator of transcription 3 (Homo sapiens) (UniProt P40763); experiment: ATG_STAT3_CIS: Attagene CIS-FACTORIAL HepG2 Assay for human Signal Transducer and Activator of Transcription 3 (STAT3) (AID 2282963); details: HepG2, Attagene cis-factorial STAT3 reporter transcription; actives raise or lower the signal
Sequence of Signal transducer and activator of transcription 3 (Homo sapiens) (P40763 whole entry, looked up): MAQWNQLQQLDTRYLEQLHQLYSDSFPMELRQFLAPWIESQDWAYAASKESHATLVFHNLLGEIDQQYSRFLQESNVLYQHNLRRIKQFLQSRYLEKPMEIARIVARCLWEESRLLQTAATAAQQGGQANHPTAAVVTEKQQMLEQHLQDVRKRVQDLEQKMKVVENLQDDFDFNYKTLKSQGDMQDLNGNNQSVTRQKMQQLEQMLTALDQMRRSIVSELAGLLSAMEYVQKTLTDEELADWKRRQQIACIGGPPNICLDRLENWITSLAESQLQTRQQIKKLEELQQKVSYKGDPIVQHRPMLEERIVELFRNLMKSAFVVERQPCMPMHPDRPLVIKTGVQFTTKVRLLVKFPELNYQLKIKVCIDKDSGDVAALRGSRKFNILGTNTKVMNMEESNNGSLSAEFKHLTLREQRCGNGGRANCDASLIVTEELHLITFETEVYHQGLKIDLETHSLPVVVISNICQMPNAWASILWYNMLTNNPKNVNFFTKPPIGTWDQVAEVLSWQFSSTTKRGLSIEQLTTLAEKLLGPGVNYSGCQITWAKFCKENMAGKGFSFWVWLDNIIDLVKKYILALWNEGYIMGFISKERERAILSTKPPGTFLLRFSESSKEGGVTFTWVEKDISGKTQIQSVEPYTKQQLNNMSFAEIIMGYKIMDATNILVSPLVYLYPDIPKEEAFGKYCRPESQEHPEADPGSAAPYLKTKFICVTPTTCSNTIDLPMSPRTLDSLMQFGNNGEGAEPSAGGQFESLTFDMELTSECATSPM
Summary of the method: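 Values derive from bidirectional fits relative to DMSO of reporter mRNA levels, measured by RT-PCR with capillary electrophoresis, in HepG2 cells carrying transiently transfected cis-regulated reporter units and exposed 24 h.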

[14] = ATG_TA_CIS: Attagene CIS-FACTORIAL HepG2 Assay for human TA Basal Promoter (AID 2282964); details: HepG2 Attagene CIS-factorial TA basal promoter reporter; actives raise or lower the signal
Summary of the method: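 HepG2 cells transiently transfected with multiplexed cis-promoter reporter units, dosed 24 h. Reporter mRNA measured by RT-PCR, 6-FAM labelling, HpaI digestion and capillary electrophoresis; bidirectional fit versus DMSO baseline, serving as background control.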

[15] = ATG_TCF_b_cat_CIS: Attagene CIS-FACTORIAL HepG2 Assay for human T-Cell-Factor with beta-catenin (TCF/b-cat) (AID 2282965); details: HepG2 TCF/beta-catenin cis-reporter transcription, actives raise or lower the signal
Summary of the method: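 HepG2 cells transiently transfected with cis-promoter-driven multiplexed reporter units; reporter mRNA measured 24 h after dosing by RT-PCR, FAM labelling, HpaI digestion and capillary electrophoresis. Bidirectional fitting relative to DMSO baseline.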

[16] = ATG_GRE_CIS: Attagene CIS-FACTORIAL HepG2 Assay for human Glucocorticoid Response Elements (GRE) (AID 2282947); details: HepG2 GRE cis-reporter, Attagene multiplex mRNA; actives raise or lower the signal
Summary of the method: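 Endogenous transcription factor activity is read through cis-element reporter constructs transiently transfected into HepG2 cells. After 24 h treatment, labelled RT-PCR products are resolved by capillary electrophoresis; DMSO sets baseline for bidirectional curve fitting.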

[17] = ATG_PPRE_CIS: Attagene CIS-FACTORIAL HepG2 Assay for human Peroxisome Proliferator-activated Response Element (PPRE) (AID 2282958); details: HepG2 PPRE cis-element reporter, Attagene transcription factor profiling; actives raise or lower the signal
Summary of the method: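 Endogenous PPRE-driven transcription is measured in HepG2 cells carrying transfected multi-reporter constructs. Reporter transcripts are quantified by RT-PCR, HpaI digestion and capillary electrophoresis 24 h after dosing. DMSO baseline, bidirectional fit.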

[18] = ATG_Sox_CIS: Attagene CIS-FACTORIAL HepG2 Assay for human SRY-box transcription factor (SOX) (AID 2282960); details: HepG2 Attagene cis-factorial SOX reporter, mRNA; actives raise or lower the signal
Summary of the method: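 Reporter transcripts, measured by RT-PCR and capillary electrophoresis of labelled fragments, report endogenous SOX transcription factor activity. Transiently transfected human HepG2 cells receive chemical for 24 h; changes in either direction are fitted relative to DMSO.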

[19] = ATG_PBREM_CIS: Attagene CIS-FACTORIAL HepG2 Assay for human Phenobarbital-responsive Enhancer Module (PBREM) (AID 2282955); details: HepG2 PBREM cis-reporter, Attagene multiplexed transcription; actives raise or lower the signal
Summary of the method: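 Endogenous transcription factor activity was read from reporter transcripts in transiently transfected human HepG2 liver cells after 24 h dosing. RT-PCR products were fluorescently labelled, HpaI-cut and sized by capillary electrophoresis; activity fitted bidirectionally against DMSO baseline.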

Measured: AC50

O=c1ccc(=O)[nH][nH]1
active: [10] 26.7 µM
not listed: [16] | [17] | [18] | [19]
inactive: all other assays above

CCOP(=O)(OCC)Oc1cc(C)nc(C(C)C)n1
not listed: [11] | [19]
inactive: all other assays above

CCCSP(=O)(OCC)Oc1ccc(Br)cc1Cl (stereo unspecified)
active: [10] 3.04 µM
not listed: [11] | [16]
inactive: all other assays above

FC(F)C(F)(F)OCC(Cn1cncn1)c1ccc(Cl)cc1Cl (stereo unspecified)
active: [5] 75.4 µM | [7] 81.4 µM | [8] 69.3 µM | [9] 78.8 µM | [10] 6.25 µM | [17] 44.5 µM
not listed: [11] | [19]
inactive: all other assays above
